Screen size: about 330,000 compounds; about 1,900 (0.58%) were called active. Not shown: some 4% with an inconclusive outcome. The list is a sample of the results. Entries with a potency or affinity are not part of this list. Values without a mark were called inactive. No stated cut-off is given here; in the data, inconclusive means inhibition above about 70% without an active follow-up result; inactive means below that.
assay: M. tuberculosis growth inhibition, HTS (AID 449762);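 further: bacterial growth assessed after seven days of incubation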; conditions: M. tuberculosis H37Rv growth inhibition, 7H9 media; at 25 µM; active compounds read high

Q: Which inhibition does the source give for CCOc1ccc(CCNC(=O)c2cccc(S(=O)(=O)N3CC(C)OC(C)C3)c2)cc1OCC (stereo not drawn) here?
A: 2.57%

Q: Which inhibition does the source give for CC(=O)Nc1ccc(N2CCN(c3ccc(C(F)(F)F)cn3)CC2)nc1 here?
A: 17.9%

Q: For CC(C)(C)C(=O)Nc1ccc(N2CCN(c3ccc(C(F)(F)F)cn3)CC2)nc1, which inhibition is on record?
A: -0.97%

Q: For c1ccc(OCCCCn2cnc3ccccc32)cc1, which inhibition is on record?
A: 4.06%

Q: For c1ccc2c(c1)ncn2CCCOc1ccc2c(c1)CCC2, which inhibition is on record?
A: 68.5%

Q: With O=C(O)CCCC(=O)N1N=C(c2ccccc2)CC1c1ccc2nccnc2c1 (stereo not drawn) as the compound, how does the inhibition read?
A: 0.01%

Q: Which inhibition does the source give for O=C(N/C(=C\c1cccc([N+](=O)[O-])c1)C(=O)N1CCCCC1)c1cccs1 here?
A: -1.22%

Q: With COCC(=O)NC(c1ccccc1)c1ccccc1 as the compound, how does the inhibition read?
A: 1.57%

Q: Which inhibition does the source give for CCN1CCN(C(c2ccc(OC)cc2)C(O)C(=O)c2c[nH]c3ccccc23)CC1 (stereo not drawn) here?
A: 1.81%

Q: For O=C(c1c[nH]c2ccccc12)C(O)C(c1ccccc1)N1CCOCC1 (stereo not drawn), which inhibition is on record?
A: -0.62%

Q: Which inhibition does the source give for CCOc1ccccc1C(C(=O)NC1CCCCC1)N(C(=O)c1csnn1)C1CC1 (stereo not drawn) here?
A: -6.88%

Q: For COC(=O)c1ccc(COc2cc(O)c3c(c2)OC(C)(C)CC3=O)cc1, which inhibition is on record?
A: 20.4%

Q: Which inhibition does the source give for CC1(C)CC(=O)c2c(O)cc(OCc3ccc([N+](=O)[O-])cc3)cc2O1 here?
A: 8.3%

Q: With N=C(c1ccc([N+](=O)[O-])cc1)N1CCCCC1 as the compound, how does the inhibition read?
A: 8.06%

Q: Which inhibition does the source give for O=C1CCN(Cc2ccccc2)CCN1CCSc1ccccc1 here?
A: -0.68%

Q: For CCOc1ccccc1N(CC(=O)Nc1ccc2c(c1)OCO2)S(C)(=O)=O, which inhibition is on record?
A: -15.7%

Q: For O=C(Nc1cc(-c2nc3ncccc3o2)ccc1Cl)c1ccc([N+](=O)[O-])o1, which inhibition is on record?
A: -1.99%

Q: For COc1ccc(C(=O)Nc2cccc(-c3nc4ncccc4o3)c2C)cc1, which inhibition is on record?
A: 2.93%

Q: With COc1ccc(N2C(=O)C3C(C2=O)C3(c2ccccc2)c2ccccc2)cc1 (stereo not drawn) as the compound, how does the inhibition read?
A: 1.86%

Q: For COc1ccc(N2C(=O)C3C4c5ccccc5C(C=Nc5ccc(C)cc5C)(c5ccccc54)C3C2=O)cc1 (stereo not drawn), which inhibition is on record?
A: 36.6%

Q: For Cn1c(=O)c2c(nc3n2CC(O)CN3c2ccc(O)cc2)n(C)c1=O (stereo not drawn), which inhibition is on record?
A: -2.83%

Q: With CCc1cccc2c(=O)c(C(=O)NCCN3CCOCC3)c[nH]c12 as the compound, how does the inhibition read?
A: -3.32%

Q: For CCc1cccc2c(C(=O)COC(=O)c3ccc(O)cc3)c[nH]c12, which inhibition is on record?
A: -5.92%

Q: For CCc1cccc2c(C(=S)N3CCOCC3)c[nH]c12, which inhibition is on record?
A: 3.01%

Q: With CCc1cccc2c(C(=O)COC(=O)c3ccccc3)c[nH]c12 as the compound, how does the inhibition read?
A: 0.69%

Q: For O=C(NCc1ccccc1)c1cccc(Br)n1, which inhibition is on record?
A: 2.81%

Q: With CC(C)n1cc(CNC(=O)C2CCC(=O)N(Cc3ccccc3F)C2)cn1 (stereo not drawn) as the compound, how does the inhibition read?
A: 5.12%

Q: With O=C(OCc1ccc([N+](=O)[O-])cc1)C1CC(=O)N(Cc2ccccc2)C1 (stereo not drawn) as the compound, how does the inhibition read?
A: 6.8%

Q: For COCCN(C(=O)c1cccc(N2C(=O)CCC2=O)c1)c1nc(-c2ccc([N+](=O)[O-])cc2)cs1, which inhibition is on record?
A: 31.4%

Q: With Cc1cc(C)n(CCC(=O)N=Nc2c(O)[nH]c3ccccc23)n1 as the compound, how does the inhibition read?
A: 3.85%

Q: Which inhibition does the source give for CCC1CCCCN1CCCNC(=O)CSc1nc2nc(C)c(Cc3ccccc3Cl)c(C)n2n1 (stereo not drawn) here?
A: 4.72%

Q: Which inhibition does the source give for Cc1ccc(N2CCN(/N=C/C(Cl)=C/c3ccccc3)CC2)cc1 here?
A: 4.03%

Q: For COc1ccccc1N1CCN(/N=C\c2ccccc2)CC1, which inhibition is on record?
A: 4.03%

Q: For O=C(Nc1ccc2c3c(cccc13)CC2)c1cccc([N+](=O)[O-])c1, which inhibition is on record?
A: -7.19%

Q: With Cc1c(C(=O)Nc2ccc3c4c(cccc24)CC3)cccc1[N+](=O)[O-] as the compound, how does the inhibition read?
A: 27.6%

Q: For COc1ccc(-c2cc(C)no2)cc1S(=O)(=O)N1CCN(C(=O)c2ccco2)CC1, which inhibition is on record?
A: -7.17%

Q: With COc1ccc(CCN=C(N)C(C)c2ccccc2)cc1OC (stereo not drawn) as the compound, how does the inhibition read?
A: -10.7%

Q: For CC(C)Cc1ccc(C(C)C(=N)N)cc1 (stereo not drawn), which inhibition is on record?
A: 6.85%

Q: With CCOC(=O)c1c(-c2ccc(OC)cc2)csc1NC(=O)CSc1ccccc1 as the compound, how does the inhibition read?
A: 3.36%

Q: With CCOC(=O)c1c(-c2ccc(Cl)cc2)csc1NC(=O)CNCc1ccco1 as the compound, how does the inhibition read?
A: 3.78%

Q: Which inhibition does the source give for COC(=O)c1c(NC(=O)C(C)C)sc(C(=O)N2CCOCC2)c1C here?
A: -8.29%

Q: With COC(=O)c1c(NC(C)=O)sc(C(=O)N2CCOCC2)c1C as the compound, how does the inhibition read?
A: 2.88%

Q: For S=C(NCc1ccncc1)Nc1cc(Cl)cc(Cl)c1, which inhibition is on record?
A: 69.9%

Q: Which inhibition does the source give for COC(c1ccccc1)c1nnc(CCC(=O)N(C)CCCC2CCCC2)o1 (stereo not drawn) here?
A: 3.33%

Q: For O=C(CCc1nnc(CCCCc2ccccc2)o1)NCCC1CCCCO1 (stereo not drawn), which inhibition is on record?
A: -2.58%

Q: For CN(C(=O)CCc1nnc(-c2ccc(-c3ccccc3)cc2)o1)C1CCOCC1, which inhibition is on record?
A: -8.56%

Q: With O=C(CCc1nnc(CCCc2ccccc2)o1)NCCc1ccccc1 as the compound, how does the inhibition read?
A: 3.96%

Q: Which inhibition does the source give for COc1ccc(C2=CSC3=NCCN23)cc1 here?
A: 4.38%

Q: With CCC(=NCc1cccnc1)c1c(O)n(Cc2ccccc2)c(=O)[nH]c1=O as the compound, how does the inhibition read?
A: -0.2%

Q: Which inhibition does the source give for COc1ccc(NC(=O)Cn2c(=O)n(-c3ccccc3)c(=O)c3oc4ccccc4c32)c(OC)c1 here?
A: -0.2%

Q: Which inhibition does the source give for CC1(C)CC(=O)CC(=Nc2ccc(C(=O)O)cc2)C1 here?
A: 2.32%

Q: With COc1ccc(OC)c(C(c2nnnn2Cc2ccccc2)N2CCN(C)CC2)c1 (stereo not drawn) as the compound, how does the inhibition read?
A: 5.62%

Q: For Cc1ccc(CN2CCN(/N=C\c3cccc([N+](=O)[O-])c3)CC2)cc1, which inhibition is on record?
A: 55.9%

Q: With O=[N+]([O-])c1cc(/C=N/N2CCCCC2)ccc1Cl as the compound, how does the inhibition read?
A: 1.34%

Q: For Nc1c2c(nc3ccccc13)CCC2, which inhibition is on record?
A: -1.89%

Q: For Nc1c2c(nc3ccn(-c4ccccc4)c(=O)c13)CCCCC2, which inhibition is on record?
A: 3.82%

Q: With CCNC(=O)c1nc[nH]c1C(=O)NCC as the compound, how does the inhibition read?
A: -0.32%

Q: Which inhibition does the source give for COc1ccc2c(c1OC)C(=O)N1c3ccccc3COC21 (stereo not drawn) here?
A: -4.65%

Q: Which inhibition does the source give for CC1CC(C)CN(C(=O)c2cc3c(=O)n4ccccc4nc3s2)C1 (stereo not drawn) here?
A: 9.39%

Q: With COc1cccc(CNS(=O)(=O)c2cccc(S(=O)(=O)N3CCOCC3)c2)c1 as the compound, how does the inhibition read?
A: 5.34%

Q: For COc1ccccc1C1CC(c2ccc(Cl)cc2Cl)Nc2nc(N)nn21 (stereo not drawn), which inhibition is on record?
A: -6.06%

Q: For O=C(COc1ccc(F)cc1)NNC(=O)c1cc2ccccc2oc1=O, which inhibition is on record?
A: -1.43%

Q: With O=C(COc1ccccc1)NNC(=O)c1cc2ccccc2oc1=O as the compound, how does the inhibition read?
A: -4.55%

Q: With CCOc1cc(N2CCOCC2)c(OCC)cc1NC(=O)c1ccc(OC)c(S(=O)(=O)N2CCOCC2)c1 as the compound, how does the inhibition read?
A: -2.5%

Q: Which inhibition does the source give for Cc1c(NS(=O)(=O)c2cccc(C(=O)NCc3ccc(Cl)cc3)c2)c(=O)n(-c2ccccc2)n1C here?
A: -7.86%

Q: With CCOC(=O)c1csc(-c2ccc(OC)c(OC)c2)n1 as the compound, how does the inhibition read?
A: 6.33%

Q: With CCOC(=O)c1csc(N)n1 as the compound, how does the inhibition read?
A: -3.93%

Q: With O=C(Nc1cccc(Cl)c1)NC1CC2CCC(C1)N2Cc1cccs1 (stereo not drawn) as the compound, how does the inhibition read?
A: -7%

Q: For CCOc1ccc(-c2c[n+]3c(n2-c2ccccc2)CCCCC3)cc1, which inhibition is on record?
A: -9.73%

Q: Which inhibition does the source give for CCOc1ccc(-n2c(-c3ccccc3)c[n+]3c2CCCCC3)cc1 here?
A: -7.91%

Q: With Cc1nc(NC(=O)COC(=O)C2CC2C)c(Cl)cc1Cl (stereo not drawn) as the compound, how does the inhibition read?
A: -3.52%

Q: With Cc1ccccc1Nc1nc(N)nc(COC(=O)c2ccco2)n1 as the compound, how does the inhibition read?
A: 10.5%

Q: Which inhibition does the source give for Cc1ccccc1Nc1nc(N)nc(COC(=O)c2ccccc2)n1 here?
A: -4.25%

Q: For CC1CN(c2ccc([N+](=O)[O-])c(NCCOc3ccccc3)c2)CCN1 (stereo not drawn), which inhibition is on record?
A: 22.7%

Q: With CC1CN(c2ccc([N+](=O)[O-])c(NCCOc3ccccc3)c2)CC(C)N1 (stereo not drawn) as the compound, how does the inhibition read?
A: 18.3%

Q: For O=C(NCCC1=CCCCC1)c1c(O)nc2ccccn2c1=O, which inhibition is on record?
A: -7.18%

Q: For O=C(NCc1ccc2c(c1)OCO2)c1c(F)c(F)c(F)c(F)c1F, which inhibition is on record?
A: 4.75%

Q: For Cc1csc2nc(O)c(C(=O)NCc3ccc4c(c3)OCO4)c(=O)n12, which inhibition is on record?
A: 28.7%

Q: Which inhibition does the source give for Cc1csc2nc(O)c(C(=O)NCCC3=CCCCC3)c(=O)n12 here?
A: 49.8%

Q: With Cc1ccc(C)c(C(=O)n2cnnc2N)c1 as the compound, how does the inhibition read?
A: -9.61%

Q: For NC(=O)C1c2ccccc2Oc2ccccc21, which inhibition is on record?
A: -5.49%

Q: With Cc1cc(C)nc(N2CCCC(C(=O)NC(C)C)C2)n1 (stereo not drawn) as the compound, how does the inhibition read?
A: 0.18%

Q: Which inhibition does the source give for O=C(Nc1cc(Cl)ccc1Cl)c1ccco1 here?
A: -6.05%

Q: Which inhibition does the source give for O=C(NC(NC(=S)Nc1cc(Cl)ccc1Cl)C(Cl)(Cl)Cl)c1ccco1 (stereo not drawn) here?
A: 11.3%

Q: For C[C@H](CO)N1C[C@H](C)[C@@H](CN(C)S(=O)(=O)c2cccs2)Oc2ccc(NC(=O)Nc3ccccc3)cc2C1=O, which inhibition is on record?
A: -4.72%

Q: For COc1ccc(NC(=O)Nc2ccc3c(c2)C(=O)N([C@H](C)CO)C[C@H](C)[C@@H](CN(C)S(=O)(=O)c2cccs2)O3)cc1, which inhibition is on record?
A: 2.72%

Q: For CCCc1nc2nc(C)c(NS(=O)(=O)c3ccc(Cl)cc3)c(=O)n2[nH]1, which inhibition is on record?
A: -4.54%

Q: With CC(C)=NNc1nc2c(c(=O)n(C)c(=O)n2C)n1CCc1ccccc1 as the compound, how does the inhibition read?
A: -14.4%

Q: With Cc1ccc(/C=C/S(=O)(=O)NCC(=O)OCC(=O)Nc2ccc(C(N)=O)cc2)cc1 as the compound, how does the inhibition read?
A: -3.63%

Q: With Cc1ccc(/C=C/S(=O)(=O)NCC(=O)OCC(=O)NCc2ccccc2)cc1 as the compound, how does the inhibition read?
A: 6.29%

Q: Which inhibition does the source give for O=C(NC1CCSc2ccccc21)c1cc([N+](=O)[O-])ccc1N1CCOCC1 (stereo not drawn) here?
A: -4.07%

Q: With Nc1nc(N)c(N=Nc2ccc(Cl)cc2)c(=O)[nH]1 as the compound, how does the inhibition read?
A: 3.75%

Q: With Nc1n[nH]c(N)c1N=Nc1ccc(Cl)cc1 as the compound, how does the inhibition read?
A: 0.26%
